The supplement of paper PMC11732987, “Enantioselective OTUD7B fragment discovery through chemoproteomics screening and high-throughput optimisation” (Communications Chemistry, 2025)

Experiments:
Assay in all cases: log2 ratio of Biotin-Ahx-Ub-VS probe labelling (fragment/DMSO); higher = less target engagement (more negative = stronger competition), active = hit call of the paper (q ≤ 0.05, log2 ratio ≤ -1)
Settings in all cases: compound concentration: 200 uM; treatment time: 3 h
USP42 = biological target: T1, USP42 (UniProt Q9H9J4)
T1 sequence (whole entry): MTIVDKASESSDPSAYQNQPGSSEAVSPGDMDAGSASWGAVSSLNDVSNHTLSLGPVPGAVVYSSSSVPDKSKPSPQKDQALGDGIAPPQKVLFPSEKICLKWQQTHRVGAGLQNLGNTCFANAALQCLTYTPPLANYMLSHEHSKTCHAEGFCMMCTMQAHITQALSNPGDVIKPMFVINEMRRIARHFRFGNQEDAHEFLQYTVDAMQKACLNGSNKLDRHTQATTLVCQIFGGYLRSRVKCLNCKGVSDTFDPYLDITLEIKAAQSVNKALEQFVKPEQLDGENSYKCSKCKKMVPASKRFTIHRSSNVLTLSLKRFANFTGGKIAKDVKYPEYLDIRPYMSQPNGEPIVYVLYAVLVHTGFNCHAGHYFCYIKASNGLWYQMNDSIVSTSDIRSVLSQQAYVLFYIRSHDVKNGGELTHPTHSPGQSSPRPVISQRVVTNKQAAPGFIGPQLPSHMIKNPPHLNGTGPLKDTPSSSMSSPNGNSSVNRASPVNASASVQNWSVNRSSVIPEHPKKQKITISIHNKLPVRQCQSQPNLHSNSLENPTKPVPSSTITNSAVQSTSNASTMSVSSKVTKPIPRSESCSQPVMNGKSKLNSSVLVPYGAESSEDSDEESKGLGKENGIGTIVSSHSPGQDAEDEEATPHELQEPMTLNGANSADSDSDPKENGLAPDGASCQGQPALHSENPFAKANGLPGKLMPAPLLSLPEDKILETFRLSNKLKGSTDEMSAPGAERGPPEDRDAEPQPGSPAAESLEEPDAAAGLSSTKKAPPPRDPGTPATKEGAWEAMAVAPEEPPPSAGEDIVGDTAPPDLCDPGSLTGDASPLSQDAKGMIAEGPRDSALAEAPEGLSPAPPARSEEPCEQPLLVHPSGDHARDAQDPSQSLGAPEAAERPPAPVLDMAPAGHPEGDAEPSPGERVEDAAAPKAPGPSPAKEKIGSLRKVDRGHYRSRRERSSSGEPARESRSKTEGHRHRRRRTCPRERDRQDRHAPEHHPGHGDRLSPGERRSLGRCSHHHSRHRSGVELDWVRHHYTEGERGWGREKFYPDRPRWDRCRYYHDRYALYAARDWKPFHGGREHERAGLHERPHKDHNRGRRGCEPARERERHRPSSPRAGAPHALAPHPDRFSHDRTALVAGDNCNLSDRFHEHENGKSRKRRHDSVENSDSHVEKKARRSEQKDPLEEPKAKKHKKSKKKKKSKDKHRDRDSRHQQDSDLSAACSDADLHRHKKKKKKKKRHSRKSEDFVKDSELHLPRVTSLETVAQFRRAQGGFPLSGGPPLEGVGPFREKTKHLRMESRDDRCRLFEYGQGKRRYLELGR
How it was run: (§1)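 Labelled DUBs from HEK293T lysate were NeutrAvidin-enriched, digested with LysC and trypsin, and run by diaPASEF LC-MS/MS. Before that, each 495 µg sample in Tris/CHAPS/IGEPAL buffer with protease inhibitors was treated in triplicate with fragment at 200 µM or vehicle for 3 h, then with Biotin-Ahx-Ub-VS at 0.5 µM final for 1 h. Values are average log2 ratios of fragment over vehicle by unpaired t-test, based on global-median-normalised Spectronaut label-free quantities from proteins with ≥2 unique peptides.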

USP46 = USP46 (UniProt P62068)
How it was run: as §1

USP47 = biological target: T2, USP47 (UniProt Q96K76)
T2 sequence (whole entry): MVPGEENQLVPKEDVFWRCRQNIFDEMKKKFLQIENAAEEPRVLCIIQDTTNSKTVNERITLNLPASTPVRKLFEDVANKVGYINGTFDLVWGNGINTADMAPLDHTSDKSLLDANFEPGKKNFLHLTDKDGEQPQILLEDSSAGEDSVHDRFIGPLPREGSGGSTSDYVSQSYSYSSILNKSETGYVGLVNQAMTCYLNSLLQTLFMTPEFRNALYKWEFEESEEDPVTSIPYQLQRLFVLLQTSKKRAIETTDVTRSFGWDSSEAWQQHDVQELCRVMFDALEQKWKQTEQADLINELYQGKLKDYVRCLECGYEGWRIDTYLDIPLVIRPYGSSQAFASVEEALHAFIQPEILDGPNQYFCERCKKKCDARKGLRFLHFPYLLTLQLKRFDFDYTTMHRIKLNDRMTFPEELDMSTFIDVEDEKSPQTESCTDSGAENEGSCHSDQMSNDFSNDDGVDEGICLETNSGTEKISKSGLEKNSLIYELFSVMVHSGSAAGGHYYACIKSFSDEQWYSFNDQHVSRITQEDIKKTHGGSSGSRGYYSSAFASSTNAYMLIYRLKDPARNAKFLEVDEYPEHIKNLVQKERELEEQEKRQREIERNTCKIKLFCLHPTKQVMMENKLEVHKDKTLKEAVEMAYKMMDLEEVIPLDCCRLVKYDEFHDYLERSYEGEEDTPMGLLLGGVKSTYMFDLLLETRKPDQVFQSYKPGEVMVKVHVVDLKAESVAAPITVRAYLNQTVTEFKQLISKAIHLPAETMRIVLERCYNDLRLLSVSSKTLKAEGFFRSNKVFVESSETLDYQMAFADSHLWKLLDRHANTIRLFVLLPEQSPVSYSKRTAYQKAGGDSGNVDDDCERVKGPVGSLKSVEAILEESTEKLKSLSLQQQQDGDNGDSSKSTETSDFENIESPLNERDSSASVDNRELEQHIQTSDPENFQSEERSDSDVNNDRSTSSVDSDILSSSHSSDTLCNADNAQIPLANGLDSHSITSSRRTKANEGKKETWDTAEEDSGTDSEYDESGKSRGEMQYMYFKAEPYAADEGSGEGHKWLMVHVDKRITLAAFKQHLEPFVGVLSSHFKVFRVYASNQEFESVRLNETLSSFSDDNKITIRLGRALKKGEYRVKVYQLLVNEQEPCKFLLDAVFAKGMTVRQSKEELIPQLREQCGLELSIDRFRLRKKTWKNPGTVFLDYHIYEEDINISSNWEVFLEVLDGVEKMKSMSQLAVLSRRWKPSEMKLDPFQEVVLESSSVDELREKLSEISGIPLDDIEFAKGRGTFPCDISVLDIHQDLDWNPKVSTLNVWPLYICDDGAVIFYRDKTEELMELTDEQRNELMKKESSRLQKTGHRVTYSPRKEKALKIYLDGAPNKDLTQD
How it was run: as §1

USP48 = biological target: T3, USP48 (UniProt Q86UV5)
T3 sequence (whole entry): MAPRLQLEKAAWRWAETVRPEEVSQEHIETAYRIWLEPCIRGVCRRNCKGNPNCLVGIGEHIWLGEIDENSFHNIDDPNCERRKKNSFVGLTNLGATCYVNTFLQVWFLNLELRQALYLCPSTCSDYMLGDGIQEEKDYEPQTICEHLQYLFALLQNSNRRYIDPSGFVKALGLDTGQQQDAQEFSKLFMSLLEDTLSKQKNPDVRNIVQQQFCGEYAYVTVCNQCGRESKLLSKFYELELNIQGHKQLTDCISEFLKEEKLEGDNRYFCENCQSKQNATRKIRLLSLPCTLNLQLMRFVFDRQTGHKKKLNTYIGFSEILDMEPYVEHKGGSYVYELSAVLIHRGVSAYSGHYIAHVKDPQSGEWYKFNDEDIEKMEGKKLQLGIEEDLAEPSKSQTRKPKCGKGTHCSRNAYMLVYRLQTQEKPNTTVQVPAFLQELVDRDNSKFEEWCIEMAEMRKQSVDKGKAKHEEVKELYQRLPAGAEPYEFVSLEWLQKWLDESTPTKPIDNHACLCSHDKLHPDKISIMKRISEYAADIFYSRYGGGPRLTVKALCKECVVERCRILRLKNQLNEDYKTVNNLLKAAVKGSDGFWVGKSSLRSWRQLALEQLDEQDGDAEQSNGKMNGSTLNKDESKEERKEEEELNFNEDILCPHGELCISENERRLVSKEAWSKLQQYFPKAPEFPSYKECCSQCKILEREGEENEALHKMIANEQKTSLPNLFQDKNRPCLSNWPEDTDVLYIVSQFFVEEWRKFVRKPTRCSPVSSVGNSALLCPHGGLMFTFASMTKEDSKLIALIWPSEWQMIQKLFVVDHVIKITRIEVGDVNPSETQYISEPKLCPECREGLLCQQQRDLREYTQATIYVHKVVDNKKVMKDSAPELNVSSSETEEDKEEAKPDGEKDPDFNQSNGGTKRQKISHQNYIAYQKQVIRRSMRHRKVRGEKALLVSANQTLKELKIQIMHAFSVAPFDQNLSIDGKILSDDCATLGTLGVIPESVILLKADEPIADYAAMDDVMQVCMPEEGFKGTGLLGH
How it was run: as §1

USP5 = biological target: T4, USP5 (UniProt P45974)
T4 sequence (whole entry): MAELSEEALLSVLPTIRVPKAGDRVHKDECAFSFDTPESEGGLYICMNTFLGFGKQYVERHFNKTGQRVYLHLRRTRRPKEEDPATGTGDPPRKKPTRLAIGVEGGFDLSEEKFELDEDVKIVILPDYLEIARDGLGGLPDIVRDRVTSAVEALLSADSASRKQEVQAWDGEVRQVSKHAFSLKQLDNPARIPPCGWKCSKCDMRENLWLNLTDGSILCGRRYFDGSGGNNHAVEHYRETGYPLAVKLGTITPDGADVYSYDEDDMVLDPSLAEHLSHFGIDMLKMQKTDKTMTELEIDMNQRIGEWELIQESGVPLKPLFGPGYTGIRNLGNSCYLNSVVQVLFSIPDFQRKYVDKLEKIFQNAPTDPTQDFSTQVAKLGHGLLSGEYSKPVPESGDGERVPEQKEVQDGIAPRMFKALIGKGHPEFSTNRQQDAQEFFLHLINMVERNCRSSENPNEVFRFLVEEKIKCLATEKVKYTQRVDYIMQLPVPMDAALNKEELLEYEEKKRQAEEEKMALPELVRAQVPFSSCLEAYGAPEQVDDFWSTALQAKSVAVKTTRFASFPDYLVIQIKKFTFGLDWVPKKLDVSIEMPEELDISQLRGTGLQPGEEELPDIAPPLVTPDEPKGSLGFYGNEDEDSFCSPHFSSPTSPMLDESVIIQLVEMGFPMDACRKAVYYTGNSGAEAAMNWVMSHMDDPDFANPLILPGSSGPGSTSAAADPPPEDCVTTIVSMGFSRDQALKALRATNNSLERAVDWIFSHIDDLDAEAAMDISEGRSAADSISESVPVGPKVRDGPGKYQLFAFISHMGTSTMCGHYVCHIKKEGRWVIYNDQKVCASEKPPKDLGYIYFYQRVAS
How it was run: as §1

USP54 = USP54 (UniProt Q70EL1)
How it was run: as §1

USP7 = USP7 (UniProt Q93009)
How it was run: as §1

USP8 = biological target: T5, USP8 (UniProt P40818)
T5 sequence (whole entry): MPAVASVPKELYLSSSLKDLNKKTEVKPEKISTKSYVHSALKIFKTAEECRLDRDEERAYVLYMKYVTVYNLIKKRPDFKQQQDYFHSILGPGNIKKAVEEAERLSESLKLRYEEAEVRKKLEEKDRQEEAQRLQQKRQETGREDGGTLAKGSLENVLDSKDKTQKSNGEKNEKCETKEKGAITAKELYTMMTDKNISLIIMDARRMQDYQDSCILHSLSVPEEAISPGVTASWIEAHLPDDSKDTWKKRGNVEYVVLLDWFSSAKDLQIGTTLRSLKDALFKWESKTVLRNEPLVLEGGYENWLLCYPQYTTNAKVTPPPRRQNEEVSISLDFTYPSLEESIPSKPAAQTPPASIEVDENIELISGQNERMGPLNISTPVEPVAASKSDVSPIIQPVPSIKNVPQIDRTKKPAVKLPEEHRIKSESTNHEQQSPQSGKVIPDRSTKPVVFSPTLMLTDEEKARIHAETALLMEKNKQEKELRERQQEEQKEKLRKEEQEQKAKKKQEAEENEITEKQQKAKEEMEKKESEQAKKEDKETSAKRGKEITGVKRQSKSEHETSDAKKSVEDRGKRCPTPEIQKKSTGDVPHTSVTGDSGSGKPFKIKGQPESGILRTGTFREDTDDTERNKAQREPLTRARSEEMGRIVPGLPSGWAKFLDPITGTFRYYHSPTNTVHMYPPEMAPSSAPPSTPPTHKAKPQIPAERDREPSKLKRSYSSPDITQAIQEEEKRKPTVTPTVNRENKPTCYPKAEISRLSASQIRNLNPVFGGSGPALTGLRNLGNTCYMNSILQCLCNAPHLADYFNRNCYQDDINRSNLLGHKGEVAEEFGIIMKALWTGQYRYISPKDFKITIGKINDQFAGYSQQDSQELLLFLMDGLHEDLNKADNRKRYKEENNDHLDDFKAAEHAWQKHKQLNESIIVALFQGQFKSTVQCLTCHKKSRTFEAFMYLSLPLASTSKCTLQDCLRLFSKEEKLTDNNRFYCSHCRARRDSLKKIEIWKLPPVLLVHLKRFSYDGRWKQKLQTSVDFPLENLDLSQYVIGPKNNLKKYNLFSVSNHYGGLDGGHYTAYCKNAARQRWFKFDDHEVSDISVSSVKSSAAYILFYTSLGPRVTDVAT
How it was run: as §1

Measured: log2 ratio of Biotin-Ahx-Ub-VS probe labelling

Chain of USP46 (P62068 whole entry): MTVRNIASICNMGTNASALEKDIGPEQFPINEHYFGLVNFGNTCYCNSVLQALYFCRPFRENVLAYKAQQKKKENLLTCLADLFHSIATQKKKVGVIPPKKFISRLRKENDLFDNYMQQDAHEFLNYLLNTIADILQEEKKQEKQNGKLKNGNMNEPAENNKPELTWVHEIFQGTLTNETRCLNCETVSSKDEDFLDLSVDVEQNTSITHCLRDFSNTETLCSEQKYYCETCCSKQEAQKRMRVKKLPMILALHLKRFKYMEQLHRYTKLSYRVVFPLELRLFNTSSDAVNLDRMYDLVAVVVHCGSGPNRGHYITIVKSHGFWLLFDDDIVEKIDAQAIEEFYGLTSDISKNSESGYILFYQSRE
Chain of USP7 (Q93009 whole entry, looked up): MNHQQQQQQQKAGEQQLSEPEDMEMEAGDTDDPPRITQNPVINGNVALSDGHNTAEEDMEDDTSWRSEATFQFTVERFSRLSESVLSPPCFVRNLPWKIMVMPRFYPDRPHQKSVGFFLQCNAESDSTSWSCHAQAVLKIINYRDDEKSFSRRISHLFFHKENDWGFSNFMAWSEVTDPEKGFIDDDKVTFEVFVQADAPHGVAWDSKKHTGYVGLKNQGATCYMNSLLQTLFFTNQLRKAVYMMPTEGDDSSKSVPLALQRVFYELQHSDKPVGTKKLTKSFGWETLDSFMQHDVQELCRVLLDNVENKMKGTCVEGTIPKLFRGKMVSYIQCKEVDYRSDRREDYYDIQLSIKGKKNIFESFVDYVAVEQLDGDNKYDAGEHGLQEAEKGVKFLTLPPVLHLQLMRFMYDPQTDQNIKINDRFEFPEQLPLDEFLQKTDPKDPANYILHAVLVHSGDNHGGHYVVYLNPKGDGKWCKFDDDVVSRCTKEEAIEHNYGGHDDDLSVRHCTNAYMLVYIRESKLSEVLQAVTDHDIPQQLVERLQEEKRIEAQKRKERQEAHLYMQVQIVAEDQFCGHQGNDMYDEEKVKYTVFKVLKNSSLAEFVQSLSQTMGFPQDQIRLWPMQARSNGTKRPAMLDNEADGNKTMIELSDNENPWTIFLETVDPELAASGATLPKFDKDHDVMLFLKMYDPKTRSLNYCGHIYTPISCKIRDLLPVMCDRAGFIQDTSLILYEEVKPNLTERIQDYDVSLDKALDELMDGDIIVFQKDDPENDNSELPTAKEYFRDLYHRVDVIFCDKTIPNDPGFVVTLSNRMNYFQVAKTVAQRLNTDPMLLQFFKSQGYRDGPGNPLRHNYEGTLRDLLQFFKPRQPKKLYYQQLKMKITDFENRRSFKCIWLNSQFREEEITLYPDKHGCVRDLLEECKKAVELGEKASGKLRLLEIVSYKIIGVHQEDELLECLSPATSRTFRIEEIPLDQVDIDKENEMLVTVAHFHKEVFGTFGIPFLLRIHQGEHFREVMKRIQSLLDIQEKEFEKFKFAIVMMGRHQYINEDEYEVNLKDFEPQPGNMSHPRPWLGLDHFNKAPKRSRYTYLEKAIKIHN
Chain of USP54 (Q70EL1 whole entry): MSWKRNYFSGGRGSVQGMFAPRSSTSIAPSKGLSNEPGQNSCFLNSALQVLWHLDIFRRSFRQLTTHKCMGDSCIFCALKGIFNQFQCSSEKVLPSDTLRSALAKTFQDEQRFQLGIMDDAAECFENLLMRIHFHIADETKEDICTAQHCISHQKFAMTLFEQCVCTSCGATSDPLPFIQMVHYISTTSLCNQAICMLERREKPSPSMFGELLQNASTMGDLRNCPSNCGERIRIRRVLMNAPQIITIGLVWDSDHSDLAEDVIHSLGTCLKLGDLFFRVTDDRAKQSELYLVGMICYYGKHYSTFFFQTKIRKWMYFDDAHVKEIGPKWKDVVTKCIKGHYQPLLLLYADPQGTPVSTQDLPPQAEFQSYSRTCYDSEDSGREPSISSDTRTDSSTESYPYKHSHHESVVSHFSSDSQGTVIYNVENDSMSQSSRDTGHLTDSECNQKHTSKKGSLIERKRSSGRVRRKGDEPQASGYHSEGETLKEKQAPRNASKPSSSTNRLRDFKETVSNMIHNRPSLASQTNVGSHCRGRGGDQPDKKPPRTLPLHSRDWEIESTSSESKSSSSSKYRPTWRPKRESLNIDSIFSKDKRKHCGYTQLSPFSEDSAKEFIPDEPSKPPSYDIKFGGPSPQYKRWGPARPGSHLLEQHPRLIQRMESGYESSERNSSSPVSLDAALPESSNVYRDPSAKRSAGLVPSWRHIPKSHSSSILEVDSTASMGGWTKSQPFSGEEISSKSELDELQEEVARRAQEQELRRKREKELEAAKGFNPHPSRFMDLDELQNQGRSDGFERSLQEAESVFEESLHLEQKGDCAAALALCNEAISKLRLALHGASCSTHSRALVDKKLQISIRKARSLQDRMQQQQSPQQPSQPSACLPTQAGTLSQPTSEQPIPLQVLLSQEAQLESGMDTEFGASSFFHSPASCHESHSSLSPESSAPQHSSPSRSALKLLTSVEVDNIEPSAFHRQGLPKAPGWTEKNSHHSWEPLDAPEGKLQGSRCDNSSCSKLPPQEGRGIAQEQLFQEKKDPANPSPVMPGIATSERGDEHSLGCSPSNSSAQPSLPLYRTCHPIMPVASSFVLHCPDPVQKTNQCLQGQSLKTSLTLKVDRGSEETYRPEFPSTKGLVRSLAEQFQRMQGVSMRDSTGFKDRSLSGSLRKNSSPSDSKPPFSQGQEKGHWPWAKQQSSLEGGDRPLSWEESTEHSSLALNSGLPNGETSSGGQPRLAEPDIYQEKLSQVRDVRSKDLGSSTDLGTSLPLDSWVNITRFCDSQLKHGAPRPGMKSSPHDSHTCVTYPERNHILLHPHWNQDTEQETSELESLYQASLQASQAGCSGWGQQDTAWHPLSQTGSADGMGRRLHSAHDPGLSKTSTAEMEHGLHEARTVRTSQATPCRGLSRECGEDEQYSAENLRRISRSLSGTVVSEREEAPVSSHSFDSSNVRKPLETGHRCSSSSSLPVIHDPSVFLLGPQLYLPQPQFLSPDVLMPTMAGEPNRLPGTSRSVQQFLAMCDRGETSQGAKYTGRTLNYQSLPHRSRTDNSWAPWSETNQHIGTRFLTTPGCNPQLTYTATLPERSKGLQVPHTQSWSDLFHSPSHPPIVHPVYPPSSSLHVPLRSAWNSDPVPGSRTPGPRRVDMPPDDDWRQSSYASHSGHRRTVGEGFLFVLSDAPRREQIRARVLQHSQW

Cl.O=C(CCl)NC1(c2ncccn2)CCC1
inactive: USP42 0.259 | USP46 0.267 | USP47 -0.186 | USP48 -0.0959 | USP5 -0.174 | USP54 -0.292 | USP7 -0.0088 | USP8 -0.47
